PubChem BioAssay (NCATS)
Results filed as inconclusive are left out. Where a call stands in place of a potency, no number is given. Values without a mark were called inactive. Activity calls are given as the source filed them. Calls follow the shape of the dose curve; as a rule, active = well fitted curve in the direction sought with a large enough effect; inconclusive = small, poorly fitted or top-dose-only effect, or another doubt; inactive = no such curve, though single readings can be large; an effect the other way counts as inactive or inconclusive.

Key:
[1] = tested on: JEG-3; assay: Primary qHTS to identify gynecologic anti-cancer compounds using libraries of approved drugs and bioactive compounds (AID 1345084); details: Gynecologic cancer cell panel viability, ATPlite luminescence, 48 h; series mostly up to 57.5 µM; also: nearly all actives have a fitted effect of over 55% in size
Outline: (§1)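 Five-concentration response, 48 h; readout is ATP-driven luciferase luminescence.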

[2] = tested on: PA-1; assay: as above; details: Gynecologic cancer cell panel viability, ATPlite luminescence, 48 h; series mostly up to 57.5 µM
Outline: as §1

[3] = tested on: Tov112D; assay: as above; details: Gynecologic cancer cell panel viability, ATPlite luminescence, 48 h; series mostly up to 57.5 µM
Outline: as §1

[4] = qHTS assay to identify inhibitors of the type 1 interferon - major histocompatibility complex class I in skeletal muscle: Counter screen cell viability and HiBit confirmation (AID 1347412); details: iHSKM muscle cells + IFN-b, HiBiT or CellTiter-Glo, 24 h; also: nearly all actives have a fitted effect of over 60% in size
Outline: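 HLA-B*08:01–HiBiT knock-in immortalized human myoblasts (C25cl48) stimulated with 4.0 ng/ml human IFN-beta and dosed with compound in a 12-point 1:3 titration (top final 46 uM). After 24 hrs at 37 C, HiBiT lytic luminescence or CellTiter Glo ATP read out.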

[5] = tested on: Tov-21-G; assay: Primary qHTS to identify gynecologic anti-cancer compounds using libraries of approved drugs and bioactive compounds (AID 1345084); details: Gynecologic cancer cell panel viability, ATPlite luminescence, 48 h; series mostly up to 57.5 µM; also: nearly all actives have a fitted effect of over 55% in size
Outline: as §1

[6] = tested on: OV90; assay: as above; details: Gynecologic cancer cell panel viability, ATPlite luminescence, 48 h; series mostly up to 57.5 µM
Outline: as §1

[7] = tested on: SKOV3; assay: as above; details: Gynecologic cancer cell panel viability, ATPlite luminescence, 48 h; series mostly up to 57.5 µM
Outline: as §1
Potency is read from the fitted curve at half-maximal effect.

For `CS(=O)(=O)N1CCC(NC(=O)c2[nH]ncc2NC(=O)c2c(Cl)cccc2Cl)CC1`, which Potency [1] is on record?
The Potency was “inactive”.

And the Potency [2]?
Its Potency is 3.98 µM (active).

What about the Potency [3] of the same compound?
Its Potency is 8.91 µM (active).

What about the Potency ([4]; HiBiT) of the same compound?
Its Potency is 1.98 µM (active).

And the activity change, negative = inhibition ([4]; Viability, at 45.9 µM (top of the series))?
The activity change, negative = inhibition was 12.3%.

For `CC(=O)NCC(=O)N1C2CCC1c1cc(Nc3ncc(C(F)(F)F)c(NC4CCC4)n3)ccc12` (stereo unspecified), which Potency [1] is on record?
Its Potency is “inactive”.

What about the Potency [5] of the same compound?
Its Potency is 8.91 µM (active).

Which Potency [1] does the source give for `CN1CCN(c2ccc(C(=O)Nc3n[nH]c4ccc(Cc5cc(F)cc(F)c5)cc34)c(NC3CCOCC3)c2)CC1` here?
Its Potency is “inactive”.

And the Potency [5]?
The Potency was “inactive”.

And the Potency [3]?
Its Potency is “inactive”.

And the Potency ([4]; HiBiT)?
Its Potency is 17.6 µM (active).

What about the Potency ([4]; Viability) of the same compound?
The Potency was 27.9 µM (active).

Which Potency [6] does the source give for `Cn1c(=O)n(-c2ccc(C(C)(C)C#N)cc2)c2c3cc(C#Cc4cccnc4)ccc3ncc21` here?
The Potency was 0.224 µM (active).

What about the Potency [2] of the same compound?
The Potency was 0.282 µM (active).

What about the Potency [5] of the same compound?
The Potency was 0.158 µM (active).

For `FC(F)(F)c1cc(-c2ncn(/C=C\c3nnco3)n2)cc(C(F)(F)F)c1`, which Potency [6] is on record?
Its Potency is “inactive”.

What about the Potency [7] of the same compound?
The Potency was “inactive”.

What about the Potency [5] of the same compound?
The Potency was “inactive”.

What about the Potency [3] of the same compound?
The Potency was “inactive”.

With `COc1cc(C(=O)NC2CCN(C)CC2)ccc1Nc1ncc2c(n1)N(C1CCCC1)CC(F)(F)C(=O)N2C` as the compound, how does the Potency [6] read?
Its Potency is 22.4 µM (active).

What about the Potency [2] of the same compound?
The Potency was 0.251 µM (active).

What about the Potency [7] of the same compound?
Its Potency is 15.8 µM (active).

For `O=C1CCC=CC1(O)C(=O)OCc1ccccc1O[C@@H]1O[C@H](CO)[C@@H](O)[C@H](O)[C@H]1O` (stereo partly specified), which Potency [6] is on record?
Its Potency is “inactive”.

And the Potency [7]?
Its Potency is “inactive”.

And the Potency [5]?
The Potency was “inactive”.

And the Potency [3]?
The Potency was “inactive”.

For `CC1CCC2C(C(=O)O)=COC(O[C@@H]3O[C@H](CO)[C@@H](O)[C@H](O)[C@H]3O)C12` (stereo partly specified), which Potency [6] is on record?
The Potency was “inactive”.

What about the Potency [2] of the same compound?
Its Potency is “inactive”.

What about the Potency [5] of the same compound?
The Potency was “inactive”.

And the Potency [3]?
Its Potency is “inactive”.

For `COc1ncc(Nc2ncc([C@H](C)N3CCN(S(C)(=O)=O)CC3)cc2-c2nc(C)nc(N)n2)cc1F`, which Potency [6] is on record?
The Potency was “inactive”.

And the Potency [7]?
The Potency was 2.82 µM (active).

What about the Potency [3] of the same compound?
The Potency was “inactive”.

With `CNC(=O)c1ccccc1Nc1nc(Nc2ccc3c(c2OC)CCC[C@@H](N2CCN(CCO)CC2)C3)ncc1Cl` as the compound, how does the Potency [6] read?
The Potency was 7.94 µM (active).

And the Potency [2]?
The Potency was 10 µM (active).

And the Potency [5]?
The Potency was 10 µM (active).

For `COc1cc2nc(N3CCC(N4CCCCC4)CC3)nc(NC3CCCCCC3)c2cc1OC`, which Potency [6] is on record?
The Potency was 22.4 µM (active).

And the Potency [7]?
The Potency was 22.4 µM (active).

Which Potency [6] does the source give for `C/C=C1\[C@H](O[C@@H]2O[C@H](CO)[C@@H](O)[C@H](O)[C@H]2O)OC=C2C(=O)OCCc3ccc(O)c(c3)Oc3ccc(cc3)CCOC(=O)C[C@H]21` here?
The Potency was “inactive”.

And the Potency [2]?
The Potency was “inactive”.

And the Potency [5]?
Its Potency is “inactive”.

What about the Potency [3] of the same compound?
The Potency was “inactive”.

With `CCOC(=O)Nc1cc(-c2ccc(C)c(NS(C)(=O)=O)c2)nn2c(C)nnc12` as the compound, how does the Potency [6] read?
The Potency was 12.6 µM (active).

And the Potency [2]?
Its Potency is 31.6 µM (active).

What about the Potency [7] of the same compound?
Its Potency is 7.08 µM (active).

For `CC[C@]1(O)CC2CN(CCc3c([nH]c4ccccc34)[C@@](C(=O)OC)(c3cc4c(cc3OC)N(C=O)[C@H]3[C@@](O)(C(=O)OC)[C@H](OC(C)=O)[C@]5(CC)C=CCN6CC[C@]43[C@@H]65)C2)C1` (stereo partly specified), which Potency [6] is on record?
Its Potency is 1.78 µM (active).

What about the Potency [2] of the same compound?
Its Potency is 0.126 µM (active).

And the Potency [5]?
Its Potency is 0.126 µM (active).

And the Potency [3]?
Its Potency is 0.158 µM (active).

Which Potency [6] does the source give for `O=C1C=CC2OC(c3ccccc3)C(O)C2O1` (stereo unspecified) here?
The Potency was “inactive”.

And the Potency [7]?
The Potency was “inactive”.

And the Potency [3]?
The Potency was “inactive”.

For `CC(=O)N1CCN(Cc2ccc([C@H](C)Nc3nccc(N4C(=O)OC[C@@H]4C(C)C)n3)cc2)CC1`, which Potency [6] is on record?
Its Potency is “inactive”.

What about the Potency [7] of the same compound?
Its Potency is “inactive”.

And the Potency [5]?
Its Potency is “inactive”.

And the Potency [3]?
Its Potency is “inactive”.

With `N#Cc1c(Oc2ccc(F)c(NC(=O)Cc3cccc(C(F)(F)F)c3)c2)ccc2nc(NC(=O)C3CC3)sc12` as the compound, how does the Potency [6] read?
Its Potency is 1.58 µM (active).

What about the Potency [2] of the same compound?
The Potency was 8.91 µM (active).

What about the Potency [5] of the same compound?
The Potency was 7.94 µM (active).

What does the source list for `CC(C)CCC(=O)CC1c2ccccc2C(=O)N1c1ccc2ccc(Cl)nc2n1` (stereo unspecified)?
Potency [6]: inactive; Potency [2]: inactive; Potency [5]: inactive; Potency [3]: 8.91 µM (active)

For `COc1ncc(Nc2ncc([C@@H](C)N3CCN(S(C)(=O)=O)CC3)cc2-c2nc(C)nc(N)n2)cc1F`, which Potency [6] is on record?
Its Potency is “inactive”.

What about the Potency [2] of the same compound?
The Potency was “inactive”.

What about the Potency [7] of the same compound?
The Potency was 0.398 µM (active).

What about the Potency [3] of the same compound?
The Potency was “inactive”.

What does the source list for `CC(=O)NC1=NN(C(C)=O)C(C)(c2ccccc2)S1` (stereo unspecified)?
Potency [6]: inactive; Potency [2]: 3.98 µM (active); Potency [3]: 3.16 µM (active)

Which results are given for `Nc1ccccc1N`?
Potency [6]: 10 µM (active); Potency [2]: 14.1 µM (active); Potency [7]: 12.6 µM (active); Potency [5]: 12.6 µM (active)

What does the source list for `Cc1onc(C(=O)N2CCN(C(c3ccc(Cl)cc3)c3ccc(Cl)cc3)CC2)c1[N+](=O)[O-]`?
Potency [6]: inactive; Potency [2]: 8.91 µM (active); Potency [7]: 7.94 µM (active); Potency [5]: 1.12 µM (active); Potency [3]: 7.94 µM (active)

Which Potency [6] does the source give for `CC1(C)CC2C(C1)C(C)(O)C13CC1(COC3=O)C2O` (stereo unspecified) here?
The Potency was “inactive”.

And the Potency [2]?
The Potency was “inactive”.

What about the Potency [7] of the same compound?
Its Potency is “inactive”.

And the Potency [5]?
The Potency was “inactive”.

What about the Potency [3] of the same compound?
The Potency was “inactive”.

Which Potency [6] does the source give for `Cc1cc(C(N)=O)ccc1-n1c(CCC(=O)O)ccc1-c1ccc(-n2ccnc2)cc1` here?
Its Potency is “inactive”.

And the Potency [2]?
Its Potency is “inactive”.

What about the Potency [5] of the same compound?
The Potency was “inactive”.

And the Potency [3]?
The Potency was “inactive”.

With `COc1cc(O)cc(/C=C/c2ccc(O[C@@H]3O[C@H](CO)[C@@H](O)[C@H](O)[C@H]3O)cc2)c1` as the compound, how does the Potency [6] read?
Its Potency is “inactive”.

And the Potency [2]?
The Potency was “inactive”.

What about the Potency [3] of the same compound?
The Potency was “inactive”.

With `COc1ccc([C@@]2(O)c3c(ccc(CC=C(C)C)c3O)NC(=O)[C@@H]2OC)cc1` as the compound, how does the Potency [6] read?
Its Potency is “inactive”.

What about the Potency [2] of the same compound?
The Potency was “inactive”.

What about the Potency [7] of the same compound?
The Potency was “inactive”.

And the Potency [5]?
Its Potency is “inactive”.

And the Potency [3]?
The Potency was “inactive”.

For `COc1cc(N2CCC(N3CCN(C)CC3)CC2)ccc1Nc1ncc(Cl)c(-c2c[nH]c3ccccc23)n1`, which Potency [6] is on record?
Its Potency is 15.8 µM (active).

And the Potency [7]?
The Potency was 3.98 µM (active).

And the Potency [5]?
Its Potency is 8.91 µM (active).

And the Potency [3]?
Its Potency is 20 µM (active).

Which Potency [6] does the source give for `COC(=O)c1ccnc(-c2cc(C(=O)NCCc3ccccc3)ccn2)c1` here?
The Potency was “inactive”.

What about the Potency [2] of the same compound?
The Potency was “inactive”.

And the Potency [7]?
Its Potency is “inactive”.

And the Potency [5]?
Its Potency is “inactive”.

And the Potency [3]?
Its Potency is “inactive”.

What does the source list for `CC1CC2OC3(OC2C(C)(C)O)C1C1(C)CCC24CC25CCC(O[C@@H]2OC[C@@H](O)[C@H](O)[C@H]2O)C(C)(C)C5CC=C4C1(C)C3O` (stereo partly specified)?
Potency [6]: inactive; Potency [2]: inactive; Potency [7]: inactive; Potency [5]: inactive; Potency [3]: inactive

What does the source list for `Cc1nc(Nc2n[nH]c3c2CN(C(=O)NC(CN(C)C)c2ccccc2)C3(C)C)c2sccc2n1` (stereo unspecified)?
Potency [6]: 3.16 µM (active); Potency [2]: 0.316 µM (active); Potency [3]: 6.31 µM (active)

Which Potency [6] does the source give for `O=C(O)c1ccc(CN2CCC(CN[C@@H]3C[C@H]3c3ccccc3)CC2)cc1` here?
The Potency was “inactive”.

What about the Potency [2] of the same compound?
The Potency was “inactive”.

And the Potency [5]?
Its Potency is “inactive”.

What about the Potency [3] of the same compound?
The Potency was “inactive”.

With `CN1CCN(Cc2ccc(-c3cnc4[nH]cc(-c5ccc6[nH]ccc6c5)c4c3)cc2)CC1` as the compound, how does the Potency [6] read?
The Potency was 10 µM (active).

And the Potency [2]?
Its Potency is 12.6 µM (active).

What about the Potency [7] of the same compound?
Its Potency is 14.1 µM (active).

And the Potency [5]?
The Potency was 20 µM (active).
